Hit rate of the full screen: of about 5,500 compounds, about 2,000 (36%) were called active. Roughly 18% stayed inconclusive and do not appear here. Cut-off read from the data, not from the text of the source: active = normalized growth mostly below about 0.91 (no sharp cut-off); inconclusive = no clear call, values can overlap the other calls; inactive = mostly above about 0.92. Some of the results follow.
Test: chemical genetic growth profiling, strain panel (AID 1159580);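 note: tested at 20 µM; growth read once vehicle control cultures reached saturation at 30 °C; 1 = growth at the plate median or of vehicle wells; lower values mean less growth of the strain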
Conditions: growth OD

Measured: normalized growth

C=NC(C(=O)NC1C(=O)N2C1SC(C)(C)C2C(=O)O)c1ccccc1 (configuration not stated)
inactive: S. cerevisiae deletion strains, locus YJR075W, strain HOC1, stronger effect = lower value 0.991 | S. cerevisiae deletion strains, locus YKL009W, strain mrt4, stronger effect = lower value 1.02 | S. cerevisiae deletion strains, locus YKL068W, stronger effect = lower value 1.02 | S. cerevisiae deletion strains, locus YKL085W, strain MDH1 (second series), stronger effect = lower value 1.04 | S. cerevisiae deletion strains, locus YKL085W, strain MDH1, stronger effect = lower value 1.04 | S. cerevisiae deletion strains, locus YKL160W, strain elf1, stronger effect = lower value 0.98 | S. cerevisiae deletion strains, locus YKL190W, strain CNB1, stronger effect = lower value 1.01 | S. cerevisiae deletion strains, locus YKR001C, strain vps1, stronger effect = lower value 1.02 | S. cerevisiae deletion strains, locus YKR026C, strain gcn3, stronger effect = lower value 0.999 | S. cerevisiae deletion strains, locus YKR091W, strain srl3, stronger effect = lower value 0.999 | S. cerevisiae deletion strains, locus YLL001W, strain dnm1, stronger effect = lower value 0.943 | S. cerevisiae deletion strains, locus YLL026W, stronger effect = lower value 1.01 | S. cerevisiae deletion strains, locus YLL041C, strain sdh2, stronger effect = lower value 0.996 | S. cerevisiae deletion strains, locus YLR027C, strain aat2, stronger effect = lower value 1.02 | S. cerevisiae deletion strains, locus YLR039C, strain RIC1, stronger effect = lower value 1.03 | S. cerevisiae deletion strains, locus YLR058C, strain SHM2, stronger effect = lower value 1.01 | S. cerevisiae deletion strains, locus YLR102C, strain apc9, stronger effect = lower value 1.02 | S. cerevisiae deletion strains, locus YLR113W, strain HOG1, stronger effect = lower value 1.01 | S. cerevisiae deletion strains, locus YLR221C, strain rsa3, stronger effect = lower value 1.06 | S. cerevisiae deletion strains, locus YLR258W, strain gsy2, stronger effect = lower value 1.01 | S. cerevisiae deletion strains, locus YLR262C, strain YPT6 (second series), stronger effect = lower value 1.01 | S. cerevisiae deletion strains, locus YLR262C, strain YPT6, stronger effect = lower value 1.06 | S. cerevisiae deletion strains, locus YLR268W, strain sec22, stronger effect = lower value 1.01 | S. cerevisiae deletion strains, locus YLR320W, strain mms22, stronger effect = lower value 1.07 | S. cerevisiae deletion strains, locus YLR330W, strain CHS5, stronger effect = lower value 1.01 | S. cerevisiae deletion strains, locus YLR342W, strain FKS1 (second series), stronger effect = lower value 1.03 | S. cerevisiae deletion strains, locus YLR342W, strain FKS1, stronger effect = lower value 1.02 | S. cerevisiae deletion strains, locus YLR357W, strain rsc2, stronger effect = lower value 0.912 | S. cerevisiae deletion strains, locus YLR370C, strain arc18, stronger effect = lower value 1.01 | S. cerevisiae deletion strains, locus YLR371W, strain rom2, stronger effect = lower value 1.02 | S. cerevisiae deletion strains, locus YLR384C, strain iki3, stronger effect = lower value 0.999 | S. cerevisiae deletion strains, locus YLR418C, strain cdc73, stronger effect = lower value 1.02 | S. cerevisiae deletion strains, locus YML016C, strain PPZ1, stronger effect = lower value 1.01 | S. cerevisiae deletion strains, locus YML032C, strain rad52, stronger effect = lower value 1.02 | S. cerevisiae deletion strains, locus YML120C, strain ndi1, stronger effect = lower value 0.972 | S. cerevisiae deletion strains, locus YML124C, strain tub3, stronger effect = lower value 1.01 | S. cerevisiae deletion strains, locus YMR058W, strain fet3, stronger effect = lower value 0.987 | S. cerevisiae deletion strains, locus YMR078C, strain ctf18, stronger effect = lower value 1.01 | S. cerevisiae deletion strains, locus YMR125W, strain sto1, stronger effect = lower value 0.929 | S. cerevisiae deletion strains, locus YMR129W, stronger effect = lower value 1 | S. cerevisiae deletion strains, locus YMR205C, strain PFK2, stronger effect = lower value 0.982 | S. cerevisiae deletion strains, locus YMR223W, strain ubp8, stronger effect = lower value 1.02 | S. cerevisiae deletion strains, locus YMR231W, strain pep5, stronger effect = lower value 1.01 | S. cerevisiae deletion strains, locus YMR263W, strain SAP30, stronger effect = lower value 1.01 | S. cerevisiae deletion strains, locus YMR307W, strain GAS1, stronger effect = lower value 0.993 | S. cerevisiae deletion strains, locus YNL067W, strain RPL9B, stronger effect = lower value 0.996 | S. cerevisiae deletion strains, locus YNL071W, strain lat1, stronger effect = lower value 0.998 | S. cerevisiae deletion strains, locus YNL128W, strain TEP1, stronger effect = lower value 1 | S. cerevisiae deletion strains, locus YNL153C, strain GIM3, stronger effect = lower value 1.01 | S. cerevisiae deletion strains, locus YNL183C, strain NPR1, stronger effect = lower value 0.944 | S. cerevisiae deletion strains, locus YNL209W, strain ssb2, stronger effect = lower value 0.994 | S. cerevisiae deletion strains, locus YNL233W, strain BNI4, stronger effect = lower value 1.02 | S. cerevisiae deletion strains, locus YNL248C, strain rpa49, stronger effect = lower value 0.975 | S. cerevisiae deletion strains, locus YNL250W, strain rad50, stronger effect = lower value 1.01 | S. cerevisiae deletion strains, locus YNL271C, strain bni1, stronger effect = lower value 1.02 | S. cerevisiae deletion strains, locus YNL298W, strain CLA4, stronger effect = lower value 1.02 | S. cerevisiae deletion strains, locus YNL307C, strain MCK1, stronger effect = lower value 1.02 | S. cerevisiae deletion strains, locus YNL322C, strain KRE1 (second series), stronger effect = lower value 0.991 | S. cerevisiae deletion strains, locus YNL322C, strain KRE1, stronger effect = lower value 1.01 | S. cerevisiae deletion strains, locus YNR049C, strain mso1, stronger effect = lower value 0.998 | S. cerevisiae deletion strains, locus YNR052C, strain pop2, stronger effect = lower value 1.02 | S. cerevisiae deletion strains, locus YOL006C, strain TOP1, stronger effect = lower value 1.05 | S. cerevisiae deletion strains, locus YOL012C, strain htz1 0.974 | S. cerevisiae deletion strains, locus YOL147C, strain pex11, stronger effect = lower value 1.01 | S. cerevisiae deletion strains, locus YOR001W, strain rrp6, stronger effect = lower value 1.03 | S. cerevisiae deletion strains, locus YOR061W, strain CKA2, stronger effect = lower value 1.02 | S. cerevisiae deletion strains, locus YOR069W, strain VPS5, stronger effect = lower value 1.01 | S. cerevisiae deletion strains, locus YOR070C, strain gyp1, stronger effect = lower value 1.03 | S. cerevisiae deletion strains, locus YOR080W, strain dia2, stronger effect = lower value 1 | S. cerevisiae deletion strains, locus YOR083W, strain WHI5, stronger effect = lower value 0.989 | S. cerevisiae deletion strains, locus YOR106W, strain vam3, stronger effect = lower value 0.947 | S. cerevisiae deletion strains, locus YOR136W, strain idh2, stronger effect = lower value 1.02 | S. cerevisiae deletion strains, locus YOR144C, strain elg1, stronger effect = lower value 1.01 | S. cerevisiae deletion strains, locus YOR184W, strain ser1, stronger effect = lower value 1.05 | S. cerevisiae deletion strains, locus YOR231W, strain MKK1, stronger effect = lower value 1 | S. cerevisiae deletion strains, locus YOR265W, strain rbl2, stronger effect = lower value 1 | S. cerevisiae deletion strains, locus YOR270C, strain vph1, stronger effect = lower value 0.993 | S. cerevisiae deletion strains, locus YOR290C, strain snf2, stronger effect = lower value 0.95 | S. cerevisiae deletion strains, locus YOR316C, strain cot1, stronger effect = lower value 1.01 | S. cerevisiae deletion strains, locus YPL051W, strain arl3, stronger effect = lower value 1 | S. cerevisiae deletion strains, locus YPL055C, strain LGE1, stronger effect = lower value 1.02 | S. cerevisiae deletion strains, locus YPL078C, strain atp4, stronger effect = lower value 0.957 | S. cerevisiae deletion strains, locus YPL106C, strain sse1, stronger effect = lower value 0.983 | S. cerevisiae deletion strains, locus YPL240C, strain hsp82, stronger effect = lower value 1.01 | S. cerevisiae deletion strains, locus YPL241C, strain CIN2, stronger effect = lower value 1.01 | S. cerevisiae deletion strains, locus YPL256C, strain CLN2, stronger effect = lower value 0.994 | S. cerevisiae deletion strains, locus YPR119W, strain clb2, stronger effect = lower value 1 | S. cerevisiae deletion strains, locus YPR141C, strain kar3, stronger effect = lower value 1.01 | S. cerevisiae deletion strains, locus YPR163C, strain tif3, stronger effect = lower value 1.02 | S. cerevisiae deletion strains, locus YPR167C, strain met16, stronger effect = lower value 1.02 | S. cerevisiae deletion strains, strain wtn01, stronger effect = lower value 1.01 | S. cerevisiae strains, strain wild type, stronger effect = lower value 1.01

Source: PubChem BioAssay AID1159580 (chemical genetic matrix, 2015)
